Screening results deposited in PubChem by National Center for Advancing Translational Sciences (NCATS).
IL-1B inflam inh = inflammasome signaling inhibition, IL-1 beta readout; THP-1 LPS/ATP IL-1B secretion, AlphaLISA, 16 h; hits give low values; actives 4.7% (n = 360,000); activity change, % at 57.5 µM; in the data active means activity change below about -50%; inconclusive means mostly about -30% to -49%
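THP-1 cells pretreated 1 hr with compounds (up to 57.5 uM final), then stimulated with LPS (250 ng/mL final) plus ATP (1.25 mM final); secreted IL-1B measured by AlphaLISA after 16 hr, decreased signal indicating inhibition.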
HT1080NT lethal = kills 2HG-producing HT-1080-NT fibrosarcoma cells; HT-1080-NT fibrosarcoma viability, CellTiter-Glo ATP luminescence, 48 h; actives 1.6% (n = 360,000); AID 686970; Potency, µM (series often up to 46.1 µM), for inactives: at the highest dose activity, negative = less viability, hits mostly cytotoxic;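 further: NT is the 2HG producing partner of a matched IDH1 knockdown line; potency means the concentration at half of the fitted maximal effect; 0% = DMSO-treated cells and -100% = media-only wells without cells; nearly all actives have a fitted effect of over 55% in size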
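A 48-hour cytotoxicity screen used HT-1080-NT cells plated 2 hours before compound delivery. ATP-based CellTiter-Glo luminescence measured viability, normalized to DMSO and no-cell controls.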
DT40 TDP1 no CPT = qHTS for Inhibitors of human tyrosyl-DNA phosphodiesterase 1 (TDP1): qHTS in cells in absence of CPT. DT40 Tdp1-/- hTDP1 cells, no CPT, ATP luminescence, 48 h. Potency, µM (highest dose often 46.2 µM), for the others: at the top dose activity change, negative = growth inhibition, hits mostly inhibitors. actives 15% (n = 420,000); further: potency means the concentration at half of the fitted maximal effect; nearly all actives have a fitted effect of over 55% in size
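Seeded 400 DT40-hTDP1 cells/well (vehicle DMSO, no 20 nM CPT); pinned compounds; ≥48 hr at 37 °C; CellTiter-Glo luminescence as viability measure.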
uPA generation = blocks generation of uPA at the cell surface; cell surface uPA generation assay, qHTS; Potency, µM (series often up to 38.3 µM), without a hit: at the top dose activity change, negative = inhibition, most hits filed as inhibitors; actives 0.31% (n = 330,000); active means well fitted inhibition curve with a large enough effect; inconclusive means small, poorly fitted or top-dose-only effect; inactive means no such curve, though single readings can be large or run the other way; tested in mouse RAW 264.7 cells; further: potency means the concentration at half of the fitted maximal effect; nearly all actives have a fitted effect of over 55% in size
HT1080 IDH1KD tx = toxicity to HT-1080 IDH1 knockdown cells (counter line) | HT-1080 IDH1 knockdown viability, ATP luminescence, 48 h | Potency, µM (highest dose often 46.1 µM), for the others: at the top dose activity, negative = toxicity, usual class: cytotoxic | actives 2% (n = 360,000) | AID 686971;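 further: potency means the concentration at half of the fitted maximal effect; 0% = DMSO wells and -100% = cell-free medium wells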
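After a 2 h attachment period, IDH1KD HT-1080 cells took pin-transferred compound for 48 h at 37 °C; ATP-based luminescence after 10 min room-temperature reagent incubation reported viability.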
TDP1 cell CPT = growth inhibition of DT40 Tdp1-/-;hTDP1 cells with camptothecin (screen for TDP1 inhibitors). chicken DT40 Tdp1-/-;hTDP1 cells + 20 nM CPT, ATP luminescence, 48 h. Potency, µM (titrated, usually from 46.2 µM), for the others: top-dose activity change, negative = growth inhibition, most hits filed as inhibitors. actives 12% (n = 420,000); further: potency means the concentration at half of the fitted maximal effect; nearly all actives have a fitted effect of over 55% in size
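Cell growth measured by CellTiter-Glo luminescence after a minimum 48 h, 37 C compound exposure with 20 nM CPT in Tdp1-knockout DT40 cells stably expressing hTDP1, seeded 400/well; qHTS titration format.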
Active calls of the source: *. Most compounds without a hit are left out; they make up all but 19% or so of the library. Unless noted, the call rests on the fitted dose curve; in most records, active means well fitted curve in the direction sought with a large enough effect; inconclusive means small, poorly fitted or top-dose-only effect, or another doubt; inactive means no such curve, though single readings can be large; an effect the other way counts as inactive or inconclusive. Unless noted, on the % scale 0 is the no-effect control and ±100 the full control effect.

Results for Cc1ccc(S(=O)(=O)N(c2nc(NC(C)C)nc(NC(C)C)n2)n2cnnc2)cc1 ?
IL-1B inflam inh: -2; HT1080NT lethal: -15%; DT40 TDP1 no CPT: inconclusive; uPA generation: -1%; HT1080 IDH1KD tx: -17%; TDP1 cell CPT: -3%

How did O=C(CCn1c(=O)c2sccc2n(Cc2cccc(F)c2)c1=O)NCc1ccc2c(c1)OCO2 do in these assays?
DT40 TDP1 no CPT: 1%; TDP1 cell CPT: -3%

What do the screens show for `Cc1ccccc1Nc1c(-c2cccnc2)nc2ccccn12`?
IL-1B inflam inh: inconclusive; HT1080NT lethal: -9%; DT40 TDP1 no CPT: inconclusive; uPA generation: 4%; HT1080 IDH1KD tx: -11%; TDP1 cell CPT: 21µM*

How did CCCC(=O)NC1CC(=O)N(c2ccc3c(c2)OCCO3)C1 (centres undefined) do in these assays?
DT40 TDP1 no CPT: -25%; TDP1 cell CPT: -1%

Results for CCCN(CCC)C(=O)CSc1nc2n[nH]c(C)c2c(=N)n1-c1ccc(OCC)cc1 ?
IL-1B inflam inh: -5; HT1080NT lethal: -21%; DT40 TDP1 no CPT: inconclusive; uPA generation: -13%; HT1080 IDH1KD tx: inconclusive; TDP1 cell CPT: inconclusive

Results for CCOc1ccc(NCc2cccn2-c2nnc(N3CCC(C(=O)NCc4cccc(OC)c4)CC3)s2)cc1 ?
DT40 TDP1 no CPT: 6.5µM*; TDP1 cell CPT: inconclusive

Results for O=C(Nc1nc(-c2ccccn2)cs1)c1cc2ccccc2o1 ?
IL-1B inflam inh: 75; HT1080NT lethal: -25%; DT40 TDP1 no CPT: 7.3µM*; uPA generation: -13%; HT1080 IDH1KD tx: inconclusive; TDP1 cell CPT: inconclusive

What do the screens show for `CS(=O)(=O)N1CCC[C@@]2(CCN(c3ccccc3)C2)C1`?
DT40 TDP1 no CPT: inconclusive; TDP1 cell CPT: -5%

Results for Cc1cccc(-c2nnc(-c3cccc(NC(=O)Cc4cccs4)c3)o2)c1 ?
IL-1B inflam inh: inconclusive; HT1080NT lethal: inconclusive; DT40 TDP1 no CPT: 15µM*; uPA generation: 1%; HT1080 IDH1KD tx: inconclusive; TDP1 cell CPT: 18µM*

How did CN(CC(=O)Nc1ccc(Cl)c(Cl)c1)Cc1nnc(-c2ccc(F)cc2)o1 do in these assays?
IL-1B inflam inh: -58*; HT1080NT lethal: -15%; DT40 TDP1 no CPT: inconclusive; uPA generation: 0%; HT1080 IDH1KD tx: -18%; TDP1 cell CPT: inconclusive

What do the screens show for `Cc1nc2ccc(Br)cn2c1C(=O)N/N=C\c1ccc(C(C)C)cc1`?
IL-1B inflam inh: 42; HT1080NT lethal: 2%; DT40 TDP1 no CPT: 7.3µM*; uPA generation: -3%; HT1080 IDH1KD tx: -1%; TDP1 cell CPT: 7.3µM*

What do the screens show for `COc1ccc(CN2CCN(C(=O)c3cc(-c4cccnc4)nc4ccc(Cl)cc34)CC2)c(OC)c1OC`?
IL-1B inflam inh: 7; HT1080NT lethal: -24%; DT40 TDP1 no CPT: 21µM*; uPA generation: 4%; HT1080 IDH1KD tx: -2%; TDP1 cell CPT: inconclusive

What do the screens show for `Cc1ccc(C(=O)O)cc1NC(=O)CCc1c(C)noc1C`?
IL-1B inflam inh: -19; HT1080NT lethal: 3%; DT40 TDP1 no CPT: 5%; HT1080 IDH1KD tx: -7%; TDP1 cell CPT: 3%

What do the screens show for `O=c1oc2cc(O)ccc2s1`?
IL-1B inflam inh: -1; HT1080NT lethal: -26%; DT40 TDP1 no CPT: inconclusive; uPA generation: inconclusive; HT1080 IDH1KD tx: -10%; TDP1 cell CPT: inconclusive

How did N#Cc1c(/N=C/c2cc3ccccc3s2)sc2c1CCC2 do in these assays?
IL-1B inflam inh: -7; HT1080NT lethal: 13%; DT40 TDP1 no CPT: 23µM*; uPA generation: -1%; HT1080 IDH1KD tx: -3%; TDP1 cell CPT: inconclusive

Results for O=C(NCc1ccccn1)C(=O)N/N=C/c1ccccc1O ?
IL-1B inflam inh: 146; HT1080NT lethal: -18%; DT40 TDP1 no CPT: 23µM*; uPA generation: 0%; HT1080 IDH1KD tx: inconclusive; TDP1 cell CPT: inconclusive

What do the screens show for `COC(CC(=O)NNC(=S)Nc1ccc(Cl)cc1)OC`?
IL-1B inflam inh: -7; HT1080NT lethal: 3%; DT40 TDP1 no CPT: 18µM*; uPA generation: 1%; HT1080 IDH1KD tx: -1%; TDP1 cell CPT: 18µM*

How did O=C(C[n+]1cccc(/C=N/O)c1)NC(=O)Nc1ccccc1 do in these assays?
HT1080NT lethal: 7%; DT40 TDP1 no CPT: 6%; HT1080 IDH1KD tx: 4%; TDP1 cell CPT: -9%

Results for O=C(CSc1nc2ccccc2nc1Cc1ccc(Cl)cc1)N1CCCCC1 ?
DT40 TDP1 no CPT: 16µM*; TDP1 cell CPT: inconclusive

Results for Cc1ccc(-c2cc(C(=O)Nc3c(C(=O)c4ccc(C)c(F)c4)oc4ccccc34)no2)cc1 ?
DT40 TDP1 no CPT: -8%; TDP1 cell CPT: -16%

What do the screens show for `Cc1cccc(-c2nc3scc(CCNC(=O)c4ccccc4Cl)n3n2)c1`?
DT40 TDP1 no CPT: 21µM*; TDP1 cell CPT: inconclusive

Results for COc1ccc2[nH]cc(CCNc3ccnc(-c4ccc(C(=O)N(C)C)cc4)n3)c2c1 ?
DT40 TDP1 no CPT: 12µM*; TDP1 cell CPT: 12µM*

Results for Cc1cccn2c(=O)c3cc(C(=O)NCc4ccco4)c(=N)n(CCOCCO)c3nc12 ?
IL-1B inflam inh: -57*; HT1080NT lethal: 0%; DT40 TDP1 no CPT: inconclusive; uPA generation: -1%; HT1080 IDH1KD tx: -5%; TDP1 cell CPT: -32%

What do the screens show for `O=C(O)CCS(=O)(=O)c1cccc2cccnc12`?
IL-1B inflam inh: -14; HT1080NT lethal: 1%; DT40 TDP1 no CPT: -2%; uPA generation: 4%; HT1080 IDH1KD tx: 0%; TDP1 cell CPT: -18%

How did Cc1ccc2nc(-c3ccccc3)cc(C(=O)N3CCN(c4ccccc4O)CC3)c2c1 do in these assays?
IL-1B inflam inh: -23; HT1080NT lethal: 0%; DT40 TDP1 no CPT: inconclusive; uPA generation: 0%; HT1080 IDH1KD tx: inconclusive; TDP1 cell CPT: inconclusive

What do the screens show for `FC(F)(F)c1cccc(-c2ccc(/C=N/Nc3nncc(-c4ccccc4)n3)o2)c1`?
IL-1B inflam inh: 7; HT1080NT lethal: 5%; DT40 TDP1 no CPT: 9.2µM*; uPA generation: -4%; HT1080 IDH1KD tx: 5%; TDP1 cell CPT: inconclusive
